Data taken from PubChem BioAssay AID894 (National Center for Advancing Translational Sciences (NCATS), 2007).
Values joined by “and” are separate entries in the source; they are usually repeats but may differ in a detail not shown here. Identical values can stand only once. Among all 150,000 compounds or so, about 6,500 (4.3%) were called active. Inconclusive results (about 12%) are left out. The list comes from a sample in which actives are over-represented; it also holds similar structures and randomly drawn compounds. More than one record can exist for a structure, and the calls need not agree. Unmarked numbers belong to inactive results. Calls follow the shape of the dose curve; as a rule, active = well fitted inhibition curve with a large enough effect (not every such curve was filed as active); inconclusive = small, poorly fitted or top-dose-only effect, or another doubt; inactive = no such curve, though single readings can be large or run the other way.

What follows are molecules tested against 15-hydroxyprostaglandin dehydrogenase [NAD(+)] (Homo sapiens) (UniProt P15428) (assay: qHTS Assay for Inhibitors of HPGD (15-Hydroxyprostaglandin Dehydrogenase)). Details: purified HPGD, NADH fluorescence kinetic, PGE2 substrate; activity change, negative = inhibition: hits give low values.
Sequence of 15-hydroxyprostaglandin dehydrogenase [NAD(+)] (Homo sapiens) (P15428 whole entry, looked up): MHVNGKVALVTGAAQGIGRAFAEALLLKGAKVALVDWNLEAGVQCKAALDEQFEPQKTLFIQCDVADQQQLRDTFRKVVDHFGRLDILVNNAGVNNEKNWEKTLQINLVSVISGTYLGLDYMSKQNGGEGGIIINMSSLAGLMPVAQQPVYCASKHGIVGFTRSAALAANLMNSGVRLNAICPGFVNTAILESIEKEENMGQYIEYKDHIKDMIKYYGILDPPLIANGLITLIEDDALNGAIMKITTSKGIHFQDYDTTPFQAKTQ
Method in brief: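 NADH formation kinetics: reaction with 30 uM PGE2 and 1 mM NAD+ (final), 20 nM enzyme, Tris-HCl pH 8 with Tween 20, after 15 min compound preincubation at room temperature. Fluorescence change, last versus first of five reads.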
% is scaled to controls: 0 for no effect and ±100 for the full control effect; potency is read from the fitted curve at half-maximal effect.

| Compound | activity change, negative = inhibition | Potency |
| --- | --- | --- |
| CCCC(C)C(=O)OCC(=O)Nc1c(Br)cc(C)cc1Br (centres undefined) | -2.73% |  |
| N#C/C(C(=O)N1CCOCC1)=C1/SC(Cc2ccc(F)cc2)C(=O)N1c1ccccc1 (centres undefined) | -13.3% |  |
| CCCSc1nc2c(c(=O)n(C)c(=O)n2C)n1Cc1ccc(C)cc1 | -7.96% |  |
| O=C(CCc1nc2ccccc2c(=O)[nH]1)OCC(=O)c1cccc(Cl)c1 | -9.26% |  |
| Cc1nn(-c2ccccc2)c2sc(C(=O)N(Cc3ccco3)C(C)C(=O)NC(C)(C)C)cc12 (centres undefined) | -12.4% |  |
| COc1ccc(N2CCN(c3ccc([N+](=O)[O-])cc3Cl)CC2)cc1 | -1.48% |  |
| CSc1nc(-c2ccco2)nn1C(=O)CCc1ccccc1 | -14% |  |
| COc1ccc(CN(C(=O)CSc2nnc(-c3ccc(OC)c(OC)c3)o2)c2ccc(F)cc2)cc1 |  | 14.1 µM (active) |
| CC(Cc1cccs1)NC(=O)c1cccc(Cl)c1 (centres undefined) |  | 7.94 µM (active) |
| O=C(CN1C(=O)/C(=C\c2ccccc2F)SC1=S)Nc1nc2ccccc2s1 | -21.2% |  |
| CC(=O)NC1C(Oc2ccc(C)cc2)OC2COC(c3ccco3)OC2C1O (centres undefined) | 0.675% |  |
| Cc1nn(Cc2ccccc2)c(C)c1C(=O)NCCN1C(=O)S/C(=C\c2ccc(F)cc2)C1=O | -19.6% |  |
| COC(=O)c1cc2nc(-c3ccccc3)cc(C(F)(F)F)n2n1 | -14.5% |  |
| CCOC(=O)c1c(C)[nH]c(=S)c(C#N)c1-c1ccccc1 | -27.3% |  |
| O=C1N(c2ccc(Cl)cc2)C(c2ccc(Cl)cc2)N2CCCN12 (centres undefined) | 4.12% |  |
| Cc1ccc(C(=O)NC(=S)NCCN2CCOCC2)cc1 | -5.64% |  |
| Cc1scc(C(=O)NNC(=S)NCC(C)C)c1C | -5.27% |  |
| C/C(=N/NS(=O)(=O)c1ccccc1)c1ccc(NC(=O)C(F)(F)F)cc1 | -4.99% |  |
| O=C(CSc1nnc(-c2ccncc2)o1)NCc1ccc(Cl)cc1 | -1.7% |  |
| COc1ccc(C(=O)Nc2nc(-c3ccc(OC)cc3)c(-c3ccc([N+](=O)[O-])cc3)s2)cc1 | -12.2% |  |
| COc1ccc(N2CCN(C(=O)CSc3ncnc4c3cnn4-c3ccc(OC)cc3)CC2)cc1 | -8.74% |  |
| CCCC/S(C)=N/S(=O)(=O)c1ccc(C)cc1 (centres undefined) | 1.3% |  |
| Cc1ccc(Cn2ccc(NC(=O)c3cc(C(C)C)on3)n2)cc1 | -19.4% |  |
| CCNC(=O)NC(=O)C(C)OC(=O)C1CCN(S(=O)(=O)c2ccccc2F)CC1 (centres undefined) | -13.3% |  |

| Compound | activity change, negative = inhibition | Potency |
| --- | --- | --- |
| COc1ccc(N2C(=O)C(O)C2c2ccc(C)cc2)cc1 (centres undefined) | -14.1% |  |
| Cc1ccccc1N/N=C/c1ccc(N2CCOCC2)cc1 |  | 28.2 µM (active) |
| CC1CCCN(CCOCCOc2ccccc2-c2ccccc2)C1 (centres undefined) | -3.59% |  |
| O=C(/C=C/c1cccc([N+](=O)[O-])c1)NCCSCc1ccco1 |  | 25.1 µM (active) |
| Cc1ccc(S(=O)(=O)C2C(=O)NC3(C)CC2c2ccccc2O3)cc1 (centres undefined) | -19.6% |  |
| CCOC(=O)NCc1ccc2c(c1)OCO2 | -9.86% |  |
| CCOC(=O)c1ccc(N2C(=O)CC(Sc3nc(O)c(CC)c(=O)[nH]3)C2=O)cc1 (centres undefined) | -10.7% |  |
| Cc1ccccc1Cn1nc(C)c(NC(=O)C(F)(F)F)c1C | 0.212% |  |
| CN(C)c1ccc(C(CNC(=O)c2ccc(F)cc2)c2c[nH]c3ccccc23)cc1 (centres undefined) | -5.43% |  |
| CCc1ccc(NC(=O)c2ccc(Cn3cc([N+](=O)[O-])cn3)cc2)cc1 | -0.318% |  |
| O=C(Nc1ccn(Cc2ccc(F)cc2)n1)c1ccncc1 | 1.11% |  |
| CCOc1ccc2cc(C#N)c(SCC(=O)OC)nc2c1 | -15% |  |
| CCCSc1nc2[nH]ncc2c(=O)[nH]1 | -15.8% |  |
| CC1=C2[C@@H](O)[C@H]([C@@H](C)C(=O)NCCC(C)C)CC[C@@]2(C)C=CC1=O | -7.81% |  |
| CC1CCCCN1CC(=O)NCc1ccc2c(c1)OCO2 (centres undefined) |  | 8.91 µM (active) |
| CN1CCN(c2ccc(S(=O)(=O)N3CCCCC3)cc2NC(=O)Cc2ccccc2F)CC1 | 3.83% |  |
| S=c1[nH]nc(CSCc2ccc(Cl)cc2Cl)n1-c1ccccc1 |  | 3.16 µM (active) |
| CCOC(=O)C1=C(C)NC(=O)N(C(C)=O)C1c1ccc(Cl)cc1 (centres undefined) | 0.0111% |  |
| C=C(C(C)=O)C(O)c1cccs1 (centres undefined) | -6.13% |  |
| Cc1c(NC(=O)c2cccnc2)c(=O)n(-c2ccccc2)n1C | 4.69% and -0.99% |  |
| Cc1onc(-c2c(Cl)cccc2Cl)c1C(=O)c1c[nH]c(C(=O)NC2CC2)c1 | -1.05% |  |
| O=C(Cc1ccc(-n2c(=O)c3sccc3n(Cc3ccc(F)cc3)c2=O)cc1)NCc1ccco1 | -7.92% |  |
| CC(C)(C)C(=O)N1CCC[C@@]1(CO)C(=O)O | -2.24% |  |
| NC(=O)C1CCN(C(=O)c2ccc(-c3ccccc3)cc2)CC1 | -4.39% |  |

| Compound | activity change, negative = inhibition | Potency |
| --- | --- | --- |
| Cc1cc(C(=O)Nc2c(C)nn(Cc3ccccc3)c2C)on1 | -12.9% |  |
| COc1ccc(-c2nc3c(c4c2C[C@H](c2ccccc2)OC4)CN(C(=O)c2cccnc2)CC3)c(C)c1 | -9.44% |  |
| N#CC1=C(N)Oc2cc(O)ccc2C1C1CCCCC1 (centres undefined) | -8.6% |  |
| COc1ccc(/C=N/NC(=O)c2ccc(Cl)cc2)cc1COC(C)=O | -5.1% |  |
| O=C(C/C(=N\NC(=O)c1ccccc1Br)C(F)(F)F)c1cccs1 | -18.1% |  |
| Cc1ccc(CC2S/C(=C(/C#N)C(=O)N3CCOCC3)N(c3ccccc3)C2=O)cc1 (centres undefined) | -13.9% |  |
| O=C(CN1CCN(c2ccc(Cl)cc2)CC1)N1CCCC1 | -1.51% |  |
| O=[N+]([O-])c1cc(C(F)(F)F)ccc1NN=C1CCCC1 | -7.57% |  |
| CC1=C(C/C=C(\C)CCCC(C)CCCC(C)CCCC(C)C)C(=O)c2ccccc2C1=O (centres undefined) | -10.7% |  |
| COc1ccc(C)cc1NC(=O)C(Sc1ccccc1)c1ccccc1 (centres undefined) | -3.19% |  |
| Cc1cc(NC(=O)Nc2ccccc2)n(-c2ccccc2)n1 | -0.703% |  |
| CCOc1ccc2nc(C(=O)N3CCCC(C)C3)sc2c1 (centres undefined) |  | 7.94 µM (active) |
| O=C(NCc1ccccc1Cl)C1CCC(CNc2c(N3CCCCC3)c(=O)c2=O)CC1 (centres undefined) |  | 12.6 µM (active) |
| CCOc1cc(/C=N/O)ccc1OCc1ccccc1F | -1.63% |  |
| CCN(CC)C(=O)c1sc(NC(=O)c2ccco2)c(C#N)c1C | -18.8% |  |
| O=C(Nc1nc2cc3c(cc2s1)OCCO3)c1cccc(S(=O)(=O)N2CCOCC2)c1 | -10.8% |  |
| O=C(NNC(=O)c1cc2c(s1)CCCC2)c1ccccc1 | -17.6% |  |
| CCOC(=O)c1sc(NC(=O)CSc2nc(C)cc(C(F)(F)F)n2)c(C#N)c1C |  | 3.55 µM (active) |
| CCOc1cccc(NC(=O)C2CCCN(S(=O)(=O)c3ccc(OC)cc3)C2)c1 (centres undefined) | -17% |  |
| CC(Oc1ccc(Cl)cc1Cl)C(=O)/C=C/N(C)C (centres undefined) |  | 22.4 µM (active) |
| Cc1ccc(-c2c(C)n([O-])c3c([n+]2=O)CCC3)cc1 | -24.7% |  |
| O=C(NCCOc1ccccc1Cl)C(=O)Nc1ccccc1 | -2.3% |  |
| COc1ccc(/C=C/C(=O)c2ccc(NS(=O)(=O)c3ccc(C)cc3)cc2)cc1O | -19.9% |  |
| N=c1n(CCc2ccccc2)c2ccccc2n1Cc1ccccc1F | -8.4% |  |

| Compound | activity change, negative = inhibition | Potency |
| --- | --- | --- |
| Cc1sc2nc(SCC(N)=O)n(C)c(=O)c2c1C | -0.652% |  |
| O=C(O)c1cccc(S(=O)(=O)NCCO)c1 | -3.87% |  |
| Cc1nnc(SCC(=O)Nn2cnnc2)s1 | -0.465% |  |
| CC(Cc1ccccc1)C(=O)N(C)Cc1ccccc1 (centres undefined) | -12.5% | 5.01 µM (active) |
| COCCNc1ncnc2ccc(-c3ccccc3CN(C)C)cc12 | -8.98% |  |
| O=C(CCCOc1ccccc1)NCc1ccco1 |  | 12.6 µM (active) |
| Cc1ccc(SCC(=O)Nc2ncc(C)s2)cc1 | -20.4% |  |
| COc1nc(N(C)C)nc(N2CC(=O)N(CCNS(=O)(=O)c3ccc(C)cc3)C2=N)n1 | -10.5% |  |
| CC1CCCN(C(=O)c2ccc3c(c2)C(=O)N(CCC2=CCCCC2)C3=O)C1 (centres undefined) |  | 0.891 µM (active) |
| Cc1ccc(/C=C/C(=O)Nc2cc(S(=O)(=O)N3CCCCCC3)ccc2OCC(F)(F)F)o1 | -24.4% |  |
| CCOCC(=O)Nc1cc(OC)c(Cl)cc1OC | -3.42% |  |
| COc1ccc(COC(=O)N/N=C(\C)CC(=O)Nc2ccc(Cl)cc2)cc1 | -4.69% |  |
| Cc1ccc(C)c(NC(=S)NNC(=O)c2csc(C)c2)c1 | -5.84% |  |
| C/C(=C/C(=O)N1CCN(C)CC1)C(=O)O | 4.4% |  |
| CCOC(=O)c1nnn(-c2nonc2OC)c1-c1ccccc1 |  | 8.91 µM (active) |
| COc1ccc(NS(=O)(=O)c2ccc(NC(C)=O)cc2)cc1OC | -1.98% |  |
| CCCCC(CC(C)O)c1n[nH]c(=S)n1-c1ccccc1 (centres undefined) | -3.38% |  |
| COc1cc(/C=C2/C(=O)ON=C2C)ccc1OCc1ccccc1F |  | 1.58 µM (active) |
| Cc1cccc(NC(=O)CN2C(=O)CNC2=O)c1 | -7.22% |  |
| CC(C)Nc1ncnc2c1nnn2Cc1ccccc1 |  | 28.2 µM (active) |
| O=C(NNc1ccccn1)c1ccc(Cl)nc1 | -23% |  |
